Pf growth 48h: inhibits P. falciparum growth in the first generation, 48 h. AID 504832. actives 5.9% (n = 310,000). Potency, µM (doses to about 28.7 µM), for inactives: top-dose activity change, negative = inhibition, usual class: inhibitors. P. falciparum luciferase growth in erythrocytes, 48 h; active = well fitted inhibition curve with a large enough effect; inconclusive = small, poorly fitted or top-dose-only effect, or another doubt; inactive = no such curve, though single readings can be large or run the other way; also: potency is read from the fitted curve at half-maximal effect; % is scaled to controls: 0 for no effect and ±100 for the full control effect
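First compound was added to culture medium, then infected red cells at 0.1% parasitemia and 2% hematocrit (final). After incubation at 37 C under 5% CO2, luciferase detection reagent was dispensed and light output recorded.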
Pf growth 96h: P. falciparum growth inhibition at 96 hour, primary screen for plastid delayed-death inhibitors; P. falciparum luciferase reporter growth, 96 h; Potency, µM (series often up to 28.7 µM), inactives show at the top dose activity change, negative = inhibition, actives largely listed as inhibitors; actives 6.9% (n = 320,000); AID 504834; active = well fitted inhibition curve with a large enough effect; inconclusive = small, poorly fitted or top-dose-only effect, or another doubt; inactive = no such curve, though single readings can be large or run the other way; also: potency is read from the fitted curve at half-maximal effect; % is scaled to controls: 0 for no effect and ±100 for the full control effect
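Erythrocytes infected with luciferase-expressing P. falciparum were dispensed at 2% hematocrit and 0.05% parasitemia (final), then incubated with compounds 96 hours at 37 C in 5% CO2. Luminescence after detection reagent addition reported growth.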
Cycloheximide cs: counter-screen for Shiga toxin inhibitors: cycloheximide protein synthesis inhibition. cell reporter, cycloheximide protein synthesis inhibition counterscreen. max response, %. actives 12% (n = 300,000). AID 2314; in the data active = max response mostly above about 13%, no sharp cut-off; inactive = mostly below about 14%; also: read at 38.3 µM for the half of the compounds with a filed dose; 0% is about no effect
Shiga toxin inh: inhibitors of Shiga toxin in Vero cells | inhibition, % at 38.7 µM | actives 9.2% (n = 290,000) | Vero cells, Shiga toxin protein synthesis inhibition reporter; in the data active = inhibition mostly above about 28%, no sharp cut-off; inactive = mostly below about 43%; also: 0% is about no effect
NS1 inh: blocks influenza NS1 protein function; actives 0.4% (n = 270,000); Potency, µM (top dose mostly 46.1 µM), for the others: at the top dose activity, positive = more growth; also: potency is read from the fitted curve at half-maximal effect; actives are rising curves; nearly all actives have a fitted effect of over 50% in size
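OD600 was taken as the measure of yeast growth restored by compound in an NS1-expressing S. cerevisiae strain. Cells had been washed out of glucose medium and diluted 1:100 into galactose -URA medium, pH 6.0.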
SARS PLpro yeast: inhibitors of SARS-CoV papain-like protease in yeast | actives 0.19% (n = 330,000) | AID 485353 | S. cerevisiae expressing SARS-CoV PLpro, growth rescue | Potency, µM (series often up to 32.9 µM), for the others: top-dose activity, positive = growth rescue, most hits filed as activators; also: potency is read from the fitted curve at half-maximal effect; 0% is about no effect; nearly all actives have a fitted effect of over 55% in size
The depositor's hits bear a star. Rows were chosen to be rich in hits. Some 21% of all compounds tested hit in one or more screens of this group. Unless noted, calls follow the shape of the full dose curve.

For Cc1nc2c3ccccc3nc(NNC(=O)CCC(=O)N3CCCC(C)C3)n2n1 (configuration not stated) the results were Pf growth 48h 0%, Pf growth 96h 9.3µM*, Cycloheximide cs 12, Shiga toxin inh 2, NS1 inh -4% and SARS PLpro yeast 1%.
Cc1nnc(NC(=O)c2ccccc2-c2ccccc2C(=O)O)s1 was read as Pf growth 48h 5%, Pf growth 96h 16%, Cycloheximide cs -1, Shiga toxin inh 2, NS1 inh 3% and SARS PLpro yeast 3%.
For CC(C)(C)N=Cc1cc(-c2ccccc2)sc1O the results were Pf growth 96h inconclusive, Cycloheximide cs 38*, Shiga toxin inh 71*, NS1 inh -8% and SARS PLpro yeast -2%.
`O=C(CSc1nc(-c2ccccc2)cs1)NC(=O)NCc1ccco1` gave Pf growth 48h inconclusive, Pf growth 96h inconclusive, Cycloheximide cs 25*, Shiga toxin inh 19, NS1 inh 11% and SARS PLpro yeast -16%.
`Cc1cccc(NC(=O)c2ccc(NCC3CCCO3)c([N+](=O)[O-])c2)n1` (configuration not stated) gave Pf growth 48h 37%, Pf growth 96h 14%, Cycloheximide cs 19*, Shiga toxin inh 68* and SARS PLpro yeast -1%.
For COc1ccc(-c2[nH]ncc2CN2CCC(N3CCSCC3)CC2)cc1F the results were Pf growth 48h 45%, Pf growth 96h 14%, Cycloheximide cs 10, Shiga toxin inh -5, NS1 inh 5% and SARS PLpro yeast 0%.
Screening Cc1ccc(S(=O)(=O)NCCC(=O)NC2CC2)cc1 returned Pf growth 48h 4%, Pf growth 96h 10%, Cycloheximide cs 2, Shiga toxin inh -6, NS1 inh -11% and SARS PLpro yeast -4%.
For COc1ccc(CC(=O)Nc2cccc(S(=O)(=O)N3CCCC3)c2)cc1OC the results were Pf growth 48h inconclusive, Pf growth 96h inconclusive and SARS PLpro yeast -2%.
For COc1ccc(C(CCN2CCCC(C)C2)c2c(OC)cc(OC)c3c(C)cc(=O)oc23)cc1 (configuration not stated) the results were Pf growth 48h 2.9µM*, Pf growth 96h 2.6µM*, Cycloheximide cs -5, Shiga toxin inh -2, NS1 inh -10% and SARS PLpro yeast 1%.
`CC(=O)N1CCN(c2nnc(-c3ccc(C)cc3)c3ccccc23)CC1` gave Pf growth 48h inconclusive, Pf growth 96h inconclusive, Cycloheximide cs -8, Shiga toxin inh -10, NS1 inh -7% and SARS PLpro yeast 0%.
`COc1ccccc1C(=O)Nc1nnc(-c2ccccc2)s1` gave Pf growth 48h 52%, Pf growth 96h -13%, Cycloheximide cs 35*, NS1 inh -30% and SARS PLpro yeast -11%.
C/C(N)=C(/C#N)C(=O)CSc1nnc(-c2ccc(OC(F)F)cc2)o1 was read as Pf growth 48h 126%, Pf growth 96h inconclusive, Cycloheximide cs 35*, Shiga toxin inh 99*, NS1 inh 3% and SARS PLpro yeast 4%.
`COc1ccc2cc(-c3cc(C(=O)OCC(=O)Nc4c(C)n(C)n(-c5ccccc5)c4=O)c4ccccc4n3)ccc2c1` gave Pf growth 48h 93%, Pf growth 96h 128%, Cycloheximide cs 31*, Shiga toxin inh 53*, NS1 inh 3% and SARS PLpro yeast -9%.
Screening CC1CCCCC12NC(=O)N(CC(=O)N1CCN(c3ncccn3)CC1)C2=O (configuration not stated) returned Pf growth 48h 8%, Pf growth 96h 41% and SARS PLpro yeast 9%.
Cc1ccc2nc(CSc3nnc(Nc4ccccc4C)s3)cc(=O)n2c1 was read as Pf growth 48h inconclusive, Pf growth 96h inconclusive, Cycloheximide cs -1, Shiga toxin inh -6, NS1 inh 1% and SARS PLpro yeast 10%.
`CCCCCCn1c(SCC(=O)Nc2cc(C)on2)nc2ccccc2c1=O` gave Pf growth 48h inconclusive, Pf growth 96h 6.6µM*, Cycloheximide cs 2, Shiga toxin inh -11, NS1 inh 5% and SARS PLpro yeast -2%.
Cc1cnc(NC(=O)CSc2ccccc2)s1 was read as Pf growth 48h 84%, Cycloheximide cs 30*, Shiga toxin inh 41, NS1 inh -7% and SARS PLpro yeast -8%.

Bioassay records deposited in PubChem BioAssay by National Center for Advancing Translational Sciences (NCATS).
